The results in this text go back to PubChem BioAssay (NCI).

Among the test systems are SK-MEL-2 melanoma; SN12C renal; UO-31 renal; ACHN renal; A498 renal; CCRF-CEM leukemia; MOLT-4 leukemia; EKVX NSCLC; TK-10 renal; CAKI-1 renal.
Assay in all cases: NCI-60 one-dose screen, 48 h (100 = growth as untreated, 0 = no growth, -100 = all killed)
Common to all, as to conditions: 10 µM unless noted

Compounds without any hit were thinned out: in the full panel of roughly 83,000, 20% have a hit.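 The endpoint reported here, percent growth, reads 100 for growth as untreated, 0 for no net growth and -100 for all cells dead.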 A number with no mark means an inactive call. Activity calls are given as the source filed them. The calls were made as follows: active = growth percent below 10; inactive = the rest.

With `C#Cc1cc2c(N)c(C(=O)c3cc(OC)c(OC)c(OC)c3)[nH]c2cc1OC`, the growth in the assay on SK-MEL-2 melanoma was 15.6%; in the assay on SN12C renal, 67.9%; in the assay on UO-31 renal it was 35.7%; in the assay on ACHN renal, 35.7%; in the assay on A498 renal, -19.1% (active); with CCRF-CEM leukemia it was 16%. Moreover, the growth with MOLT-4 leukemia was 32%.
As for `O=C1c2ccccc2C(=Cc2ccccc2)c2ccccc21`, the growth is 11.3% with EKVX NSCLC; 22.3% in the assay on SN12C renal; 28% in the assay on UO-31 renal; -7.83% (active) with TK-10 renal; 28.1% in the assay with ACHN renal; -17.4% (active) in the assay on A498 renal. Besides, the growth in the assay on CCRF-CEM leukemia is 11.7%; in the assay on MOLT-4 leukemia, 17.3%.
On to `Cc1cc(Cl)c2c(N(C)C)cccc2n1`, for which the growth in the assay with SN12C renal was 102%; in the assay with UO-31 renal, 91.1%; in the assay on TK-10 renal it was 125%; with ACHN renal, 112%; with CAKI-1 renal, 99.9%; with A498 renal, 92.1%. Besides, the growth in the assay with CCRF-CEM leukemia is 89.8%; in the assay with MOLT-4 leukemia it was 97.6%.
On to `C[N+](C)(CCCCCC[N+](C)(C)C1c2ccccc2-c2ccccc21)C1c2ccccc2-c2ccccc21`, for which the growth with SK-MEL-2 melanoma was 95.8%; with SN12C renal, 108%; in the assay on UO-31 renal it was 89%; with TK-10 renal, 112%; with ACHN renal, 106%; with CCRF-CEM leukemia, 106%. Moreover, the growth in the assay with MOLT-4 leukemia is 90.1%.
For `CN1CCN(c2nc(-c3cccc4ccccc34)nc3sc4c(c23)CCCCCC4)CC1`, the growth with SK-MEL-2 melanoma was 106%; in the assay on SN12C renal, 75.9%; with UO-31 renal, 46%; in the assay with TK-10 renal it was 113%; with ACHN renal, 82.7%; in the assay on A498 renal it was 94.2%. Further, the growth is 75.2% in the assay on CCRF-CEM leukemia and 74% with MOLT-4 leukemia.
Regarding `COC(=O)C(N)CSC(c1ccccc1)(c1ccccc1)c1ccccc1` (centres undefined), the growth in the assay on SN12C renal is 39.9%; with UO-31 renal, 52.6%; with TK-10 renal it was 49.5%; in the assay on ACHN renal, 57%; in the assay on A498 renal, 34.1%; in the assay with CCRF-CEM leukemia it was 13.7%. The growth with MOLT-4 leukemia is 8.4% (active).
`Cc1[c-]onc1C.Cc1[c-]onc1C.[Ag].[Ag].[NH-]S(=O)(=O)c1ccc(N=Nc2cc(N=Nc3ccc(S([NH-])(=O)=O)cc3)c3c(NC(=O)C(Cl)Cl)cccc3c2OC(=O)C(Cl)Cl)cc1`: the growth in the assay with SN12C renal is 94.1%; in the assay with UO-31 renal, 71.4%; in the assay on TK-10 renal, 133%; in the assay on ACHN renal, 58%; with CAKI-1 renal, 68.5%; in the assay with A498 renal, 98.6%. In addition, in the assay with MOLT-4 leukemia, the growth is 81.8%.
Take `Nc1c(C(=O)Nc2cccc(Cl)c2)sc2ncc(Cl)cc12`: the growth with SN12C renal was 79.3%; in the assay on UO-31 renal, 80.5%; with TK-10 renal, 118%; in the assay on ACHN renal it was 23.9%; in the assay on CAKI-1 renal, 82.6%; with A498 renal it was 103%. The growth in the assay with MOLT-4 leukemia is 75.8%.
`CC(C)=CCC/C(C)=C/CC/C(C)=C/CC/C(C)=C/CSC[C@H](NC(=O)CCCCCN1CCN(C)CC1)C(=O)NC1CCCCC1`: the growth is 97.6% in the assay with SK-MEL-2 melanoma; 97.7% in the assay on SN12C renal; 67.3% with UO-31 renal; 111% with TK-10 renal; 83.4% in the assay on ACHN renal; 92.9% in the assay with A498 renal. In addition, the growth was 17.4% with CCRF-CEM leukemia and 45.2% with MOLT-4 leukemia.
Take `O=C(NC(Cc1cn(Cc2ccccc2)cn1)C(=O)O)OCC1c2ccccc2-c2ccccc21` (centres undefined): the growth in the assay on SN12C renal is 108%; in the assay with UO-31 renal, 85.1%; with TK-10 renal it was 105%; in the assay with ACHN renal it was 104%; with CAKI-1 renal, 103%; with A498 renal, 102%. Moreover, the growth was 111% with CCRF-CEM leukemia and 83.6% with MOLT-4 leukemia.
Turning to `CC(C)(C)CC(C)(C)c1ccc(OCCOCC[N+](C)(C)CC(=O)[O-])cc1`, the growth in the assay on SK-MEL-2 melanoma is 117%; with SN12C renal, 103%; with UO-31 renal, 98.5%; in the assay on TK-10 renal, 109%; in the assay with ACHN renal, 111%; in the assay on A498 renal, 104%. Besides, in the assay with MOLT-4 leukemia, the growth was 94.2%.
As for `NS(=O)(=O)c1ccc(CCNC(=O)/C=C/c2ccc(Cl)cc2)cc1`, the growth with SK-MEL-2 melanoma was 106%; with SN12C renal, 92.9%; in the assay with UO-31 renal it was 83.7%; in the assay with TK-10 renal, 121%; in the assay on ACHN renal it was 102%; in the assay on CCRF-CEM leukemia it was 91.1%. The growth with MOLT-4 leukemia is 74.6%.
As to `C/C(=N\Nc1ccc2ccccc2n1)c1ccccn1`, the growth in the assay on SN12C renal is 17.5%; with UO-31 renal, -39.2% (active); with TK-10 renal, 15.2%; with ACHN renal, -3.16% (active); in the assay on CAKI-1 renal it was -10.9% (active); in the assay on CCRF-CEM leukemia, -5.75% (active). For the same compound, the growth with MOLT-4 leukemia is 1.13% (active).
As to `NC(Cc1ccc(O)cc1)C(=O)N/N=C/c1ccccc1O` (centres undefined), the growth is 114% in the assay with SN12C renal; 74.6% in the assay on UO-31 renal; 98% in the assay on TK-10 renal; 116% in the assay with ACHN renal; 107% with CAKI-1 renal; 103% in the assay on A498 renal. The growth in the assay on CCRF-CEM leukemia was 81.2%; with MOLT-4 leukemia it was 75.6%.
As to `OCCNc1nc(Nc2ccc(Cl)c(Cl)c2)nc2ccccc12`, the growth was 64.1% in the assay with SK-MEL-2 melanoma; 37.2% with SN12C renal; 47.6% in the assay on UO-31 renal; 59.7% in the assay on ACHN renal; 47% with A498 renal; 15.7% with CCRF-CEM leukemia. Moreover, the growth with MOLT-4 leukemia is 6.93% (active).
Take `C/C(=N/NC(N)=S)C(=O)O`: the growth with SK-MEL-2 melanoma was 118%; with SN12C renal, 80.6%; with UO-31 renal, 73.6%; with TK-10 renal, 119%; in the assay with ACHN renal, 91.7%; in the assay with A498 renal, 110%. The growth in the assay with MOLT-4 leukemia was 27.7%.
On to `COc1cc(-c2nc(-c3ccccc3)c(-c3ccccc3)[nH]2)cc(OC)c1O`, for which the growth with SK-MEL-2 melanoma is -39.7% (active); in the assay on SN12C renal it was 2.29% (active); with UO-31 renal, 5.85% (active); in the assay on TK-10 renal it was 0.953% (active); in the assay on ACHN renal it was 15.2%; in the assay with A498 renal, 82.8%. Moreover, the growth is -0.116% (active) in the assay on CCRF-CEM leukemia and 4.88% (active) in the assay with MOLT-4 leukemia.
`Cc1nn(-c2ccc(Br)cc2)c2nc3[nH]c(=O)[nH]c(=O)c3nc12`: the growth in the assay on SK-MEL-2 melanoma was 111%; in the assay on SN12C renal it was 109%; in the assay with UO-31 renal, 94.2%; in the assay with TK-10 renal, 144%; in the assay with ACHN renal, 106%; in the assay with A498 renal, 84.3%. Also, the growth in the assay on MOLT-4 leukemia was 116%.
For the compound `O=c1c(CNc2ccc(S(=O)(=O)Nc3nccs3)cc2)coc2ccccc12`, the growth is 98.1% with SK-MEL-2 melanoma; 99.1% with SN12C renal; 82.2% in the assay with UO-31 renal; 94.2% with ACHN renal; 98.5% in the assay with CAKI-1 renal; 112% in the assay with A498 renal.
As for `Cc1cc(Nc2ccc(F)cc2)nc(N2CCN(c3ccnc4cc(Cl)ccc34)CC2)n1`, the growth in the assay with SK-MEL-2 melanoma is 4.35% (active); in the assay on SN12C renal, 30.2%; in the assay with UO-31 renal, 3.92% (active); in the assay with TK-10 renal it was 8.31% (active); in the assay with ACHN renal, 2.61% (active); with A498 renal, -1.6% (active). The growth in the assay with CCRF-CEM leukemia is 15.5%; in the assay on MOLT-4 leukemia, 6.8% (active).
As to `COc1ccc(C(=O)/C=C/c2cc(-c3cc(OC)c(OC)c(OC)c3)n[nH]2)cc1OC`, the growth in the assay with SK-MEL-2 melanoma was 22.6%; in the assay on SN12C renal, 5.5% (active); in the assay on UO-31 renal, -84.8% (active); with ACHN renal it was -86.2% (active); in the assay with CAKI-1 renal it was -67% (active); in the assay with A498 renal, 4.21% (active). The growth with CCRF-CEM leukemia is -18.6% (active); in the assay on MOLT-4 leukemia, -1.18% (active).
Regarding `O=C1C=C(C(O)c2ccc(O)cc2)C(=O)c2ccccc21` (centres undefined), the growth was 109% with SK-MEL-2 melanoma; 107% in the assay with SN12C renal; 69.2% in the assay with UO-31 renal; 103% with TK-10 renal; 92.7% with ACHN renal; 104% in the assay with A498 renal. In addition, in the assay on MOLT-4 leukemia, the growth was 84.8%.
In the case of `CCc1ccc(-c2ccc(Nc3ccccc3)nn2)cc1S(N)(=O)=O`, the growth is 78.9% in the assay with SK-MEL-2 melanoma; 88.6% with SN12C renal; 101% in the assay on UO-31 renal; 77% in the assay with ACHN renal; 92.6% in the assay on CAKI-1 renal; 72.2% in the assay on A498 renal.
`COc1cc2[nH]c(C(=O)c3cc(OC)c(OC)c(OC)c3)c(N)c2cc1C#CCO`: the growth in the assay with SK-MEL-2 melanoma was 29.6%; in the assay on SN12C renal, 45.1%; in the assay on UO-31 renal, 31.5%; in the assay with ACHN renal, 23%; in the assay on A498 renal, -16.8% (active); in the assay with CCRF-CEM leukemia, 11.5%. Further, the growth in the assay with MOLT-4 leukemia is 29.6%.
Regarding `COc1ccc(-c2nc3ncccn3c2-c2nc3ccc(Br)cc3[nH]2)cc1`, the growth in the assay on SK-MEL-2 melanoma is 83.5%; with SN12C renal, 89%; in the assay on UO-31 renal it was 84.4%; with ACHN renal, 88.6%; in the assay with CAKI-1 renal, 93.7%; in the assay with A498 renal it was 75.5%.
On to `O=C(c1ccccc1)C(CN1CCOCC1)c1ccccc1` (centres undefined), for which the growth with SK-MEL-2 melanoma was -8.58% (active); with SN12C renal, 28.1%; with UO-31 renal, 11.2%; in the assay with TK-10 renal it was 9.68% (active); with ACHN renal, 6.83% (active); in the assay on A498 renal, 93%. Further, the growth with CCRF-CEM leukemia is 4.53% (active); in the assay with MOLT-4 leukemia, 19.2%.
`Cc1nnc2nc(N)[nH]n2c1=O`: the growth in the assay with SN12C renal is 118%; in the assay on UO-31 renal, 84.7%; in the assay on TK-10 renal, 89.8%; in the assay with ACHN renal, 109%; in the assay with CAKI-1 renal it was 111%; in the assay with CCRF-CEM leukemia, 109%. The growth in the assay on MOLT-4 leukemia is 74.7%.
For `c1ccc(C2Cc3ccccc3C2=NC2CCCCC2)cc1` (centres undefined), the growth in the assay with SK-MEL-2 melanoma is 93.5%; in the assay on SN12C renal, 101%; with UO-31 renal, 89.5%; in the assay with ACHN renal, 97%; in the assay with A498 renal, 97.9%; in the assay on CCRF-CEM leukemia, 94.8%. Moreover, the growth with MOLT-4 leukemia was 102%.
Turning to `Nc1nc(N)c2nc3c(nc2n1)CCCCCCCCCC3`, the growth in the assay with SK-MEL-2 melanoma was 77.5%; in the assay with SN12C renal it was 43.2%; in the assay on UO-31 renal, 48.7%; in the assay on TK-10 renal, 80.3%; in the assay on ACHN renal it was 39.4%; in the assay on A498 renal, 93.6%. Moreover, the growth in the assay with CCRF-CEM leukemia was 3.44% (active); with MOLT-4 leukemia, 45.3%.
In the case of `C/C(=N\Nc1cc(C)c2ccccc2n1)c1ccccn1`, the growth is 18.2% with SN12C renal; -86% (active) with UO-31 renal; -12.9% (active) in the assay with TK-10 renal; -47.1% (active) in the assay with ACHN renal; -15.1% (active) in the assay on CAKI-1 renal; 19.2% with A498 renal. The growth in the assay with CCRF-CEM leukemia was -20.2% (active); in the assay with MOLT-4 leukemia, -18.7% (active).
